Data on 15 compounds can be found in PubChem BioAssay (EPA / NIEHS).

Inconclusive results are not listed. Activity calls are given as the source filed them. Rule for the calls: active = hit-call score of the fitted dose curve at least 0.9, where 1 is the maximum; inconclusive = response in the unintended direction; inactive = score below 0.9.

This assay is described as follows: Tanguay_ZF_120hpf_JAW_legacy: (Legacy) Oregon State University Tanguay Lab 120 Hour Post-fertilization zebrafish Assay for Jaw Malformation (AID 2283638).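 For AC50: active means more embryos with jaw malformation than DMSO controls.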 The method in brief:
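Steps: dechorionate 4 hpf embryos (pronase); plate 1/well at 6 hpf; add test chemical, 0.64% DMSO final; seal, cover, hold at 28C statically to 120 hpf; score jaw defect presence/absence microscopically. Dead embryos not scored.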
On to `Oc1ccc(C(c2ccc(O)cc2)(C(F)(F)F)C(F)(F)F)cc1`, for which the AC50 is 54.7 µM (active).
With `CCOC(=O)C(O)(c1ccc(Cl)cc1)c1ccc(Cl)cc1`, the result was inactive.
Still for that read-out and setting: under `CCC(C)c1cc([N+](=O)[O-])cc([N+](=O)[O-])c1O` (stereo not given) stands “inactive”.
Still for that read-out and setting: next, `O=NN(c1ccccc1)c1ccccc1`: “inactive”.
`CC(C)C(=O)OCC(C)(C)C(OC(=O)C(C)C)C(C)C` (stereo not given): the AC50 is 41.6 µM (active).
Regarding `Cc1cc(-c2ccc(N)c(C)c2)ccc1N`, the outcome was inactive.
On to `Nc1ccc(-c2ccc(N)cc2)cc1`, for which the compound was classed as inactive.
The same measure, in the same setting: next, `Cc1ccccc1O`: “inactive”.
As for `CCOCCOC(C)=O`, the outcome was inactive.
The same measure, in the same setting: under `CCCCCCCCOC(=O)c1ccccc1C(=O)OCCCCCCCC` stands “inactive”; under `Cc1ccc(O)c(C)c1`, “inactive”; under `Oc1c(Cl)c(Cl)c(Cl)c(Cl)c1Cl`, “inactive”.
Still for that read-out and setting: next, `CN(C)CCO`: “inactive”; `O=C(NC(=O)c1c(F)cccc1F)Nc1cc(Cl)c(OC(F)(F)C(F)F)c(Cl)c1`: “inactive”; `CCC(C)(CC)c1cc(NC(=O)c2c(OC)cccc2OC)on1`: “inactive”.

Usually AC50 stands for the concentration at which the activity in the assay is half-maximal.
